This is a sample that favours compounds with a hit; in the whole collection about 2.4% have one here.
Arbovirus inh: blocks arbovirus infection; arbovirus infection cell-based antiviral screen; inhibition, % at 10 µM; 0.37% of 200,000 active; AID 1251; in the data active means inhibition above about 30%
EP2 mod: modulators of human EP2 prostaglandin E2 receptor | P43116 | EP2-expressing cells, cAMP HTRF FRET, PGE2 co-stimulation | induction, % at 25 µM | 0.83% of 260,000 active;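 active means compounds whose cAMP rise, as percent of the full-agonist control response, exceeds 60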;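 further: rat C6 glioma line stably carrying human EP2 under a CMV promoter; the protocol text gives 20 µM as final concentration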
p97 ATPase inh: inhibitors of human p97 ATPase; P55072; AID 1481; recombinant p97 ATPase, Kinase-Glo ATP luminescence, 3 h; inhibition, % at 8 µM; 0.42% of 220,000 active; in the data active means inhibition above about 15%
Target sequence (P55072 whole entry, looked up): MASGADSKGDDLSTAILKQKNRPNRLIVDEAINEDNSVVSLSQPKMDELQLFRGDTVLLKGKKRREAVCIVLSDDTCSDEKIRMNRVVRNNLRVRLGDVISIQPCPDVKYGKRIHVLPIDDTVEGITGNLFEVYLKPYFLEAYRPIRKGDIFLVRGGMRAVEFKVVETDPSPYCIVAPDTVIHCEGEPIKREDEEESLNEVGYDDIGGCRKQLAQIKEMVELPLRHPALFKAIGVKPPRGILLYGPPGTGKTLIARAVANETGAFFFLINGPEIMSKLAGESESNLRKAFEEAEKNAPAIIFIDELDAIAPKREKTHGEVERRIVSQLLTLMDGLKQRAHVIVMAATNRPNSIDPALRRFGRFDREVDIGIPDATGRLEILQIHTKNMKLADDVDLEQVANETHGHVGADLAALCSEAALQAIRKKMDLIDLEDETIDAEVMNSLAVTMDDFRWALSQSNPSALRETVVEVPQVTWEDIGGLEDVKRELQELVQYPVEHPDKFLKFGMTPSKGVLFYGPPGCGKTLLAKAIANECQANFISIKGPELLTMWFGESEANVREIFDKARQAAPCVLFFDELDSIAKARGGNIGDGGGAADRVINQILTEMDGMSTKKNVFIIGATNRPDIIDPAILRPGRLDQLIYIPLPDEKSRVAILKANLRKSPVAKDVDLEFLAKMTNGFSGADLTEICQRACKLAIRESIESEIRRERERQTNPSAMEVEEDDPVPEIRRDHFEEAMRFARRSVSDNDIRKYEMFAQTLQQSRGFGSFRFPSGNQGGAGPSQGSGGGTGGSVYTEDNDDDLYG
PGE2 EP2 inh: EP2 receptor (human) inhibition; P43116; C6 glioma cells expressing human EP2, cAMP TR-FRET; cells stimulated with saturating PGE2; inhibition, % at 25 µM; 0.52% of 260,000 active; AID 1422;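 active means percent inhibition above 40 after rounding to a whole number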;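 further: rat C6 glioma host cells with rolipram phosphodiesterase inhibitor present; the protocol text gives 20 µM as final concentration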
Hck-Nef inh: inhibitors of human Hck kinase activated by Nef; inhibition, % at 20 µM; P08631; 0.68% of 220,000 active; Recombinant Hck-YEEI plus Nef, Z-Lyte FRET kinase assay;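 active means Hck-Nef kinase inhibition above about 50%, limit read from the data; inactive means inhibition below that limit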
Hits are given with their value; - = inactive; . = no result shown; ! = not confirmed by another sample.

SMILES | Arbovirus inh | EP2 mod | p97 ATPase inh | PGE2 EP2 inh | Hck-Nef inh
COc1ccc2nc(N3C(=O)CC(Cc4ccc(Cl)cc4)C3=O)sc2c1 (stereo unspecified) | - | - | - | - | -
COC(=O)C1=C(C)N(Cc2ccccc2)C(=O)N[C@H]1c1cccc(C(F)(F)F)c1 | . | - | . | - | -
COc1cc(CN2CCC(NC(C)=O)(c3ccccc3F)CC2)ccc1OC(C)C | . | - | . | - | .
CN1[C@@H]2CC(OC(=O)[C@@H](CO)c3ccccc3)C[C@H]1[C@H]1O[C@H]12 (stereo partly specified) | . | - | . | 52 | .
S=c1[nH]nc(-c2cccc(Br)c2)o1 | - | - | - | 53 | -
O=C(NCc1cccs1)c1cc(-c2ccc(Cl)cc2Cl)on1 | . | - | . | - | .
CCOC(=O)c1ccc(NC(=O)Cn2nnc(-c3ccccc3)n2)cc1 | 38.6 | - | - | - | -
CC(C)CO/C(=N/S(=O)(=O)c1ccccc1)c1ccccc1 | - | 64.7 | - | - | -
Cc1cc(-c2cncnc2C2CCCN(C(=O)CCn3nnc4ccccc43)C2)on1 (stereo unspecified) | . | - | . | . | .
Cc1ccc(C)c(NC(=O)c2nc(-c3ccccc3)n(-c3ccccc3)n2)c1 | - | - | - | - | -
Cn1c(=O)c2c(nc(NCCNc3nc4c(c(=O)n(C)c(=O)n4C)n3C)n2C)n(C)c1=O | . | - | . | 45 | .
CC(C)Cn1cnc2c(Sc3c([N+](=O)[O-])ncn3C)nc(N)nc21 | . | - | . | - | .
CCN(CC)c1ccc(NC(=O)c2cccc(OC)c2)c(C)c1 | - | - | - | - | -
Cc1cccc2c1Sc1ccccc1CC2=O | - | 64 | - | - | -
CCc1nn(CC(=O)NC(C)c2ccncc2)c(=O)c2cc3ccsc3n12 (stereo unspecified) | . | - | . | . | .
N#Cc1ccc(OC(=O)c2ccc(N=C(N)N)cc2)cc1 | . | - | . | 75 | .
COc1cc2cc(C(c3nnnn3C(C)(C)C)N3CCc4ccccc43)c(=O)[nH]c2cc1OC (stereo unspecified) | - | - | - | 150 | -
CCOc1ccccc1-n1c(COc2cccc3ccccc23)nnc1SCC(=O)N1CCCC1 | . | - | . | - | .
CN(C)/N=C/c1ccc(P(c2ccc(/C=N/N(C)C)o2)c2ccc(/C=N/N(C)C)o2)o1 | 31 | - | - | - | -
COC(=O)c1c(-c2ccccc2)csc1NC(=O)c1ccco1 | - | - | - | - | -
COC(=O)C1C(=O)C2=C(CC1C)Nc1ccccc1NC2c1ccc(Cl)c(Cl)c1 (stereo unspecified) | . | - | . | - | .
COc1cccc(NC2c3ccccc3C(=O)N2Cc2ccco2)c1 (stereo unspecified) | - | - | - | - | -
COc1ccc2nc(N3C(=O)CC(Cc4cc(C)cc(C)c4)C3=O)sc2c1 (stereo unspecified) | 39 | - | - | . | -
CCOc1ccc2nc(NC(=O)CSc3nc(-c4ccccc4)c(C#N)c(=O)[nH]3)sc2c1 | 61.5 | - | - | - | -
Cc1nc2ccccn2c1C(=O)N=Nc1c(O)n(CCC(C)C)c2ccccc12 | - | - | - | 50.7 | -
SMILES | Arbovirus inh | EP2 mod | p97 ATPase inh | PGE2 EP2 inh | Hck-Nef inh
CCOC(=O)CCN(Cc1cccs1)S(=O)(=O)c1ccc(Cl)cc1 | - | 61 | - | - | -
OC(CNCC1CCCO1)Cn1c2ccc(Cl)cc2c2cc(Cl)ccc21 (stereo unspecified) | - | - | - | - | -
Cc1cccn2c(=O)c3cc(C(=O)NC(C)C)c(=N)n(Cc4ccncc4)c3nc12 | - | - | - | . | 130.4
O/N=C/c1ccc2cccc(O)c2n1 | . | - | - | - | -
Cc1nc(NC(=O)/C=C/c2ccco2)sc1C | - | - | - | - | -
COc1ccccc1C(c1nnnn1C(C)(C)C)N1CCCc2ccccc21 (stereo unspecified) | - | 67! | - | - | -
CCC(c1nnnn1C(C)(C)CC)N(Cc1ccco1)Cc1cc2cc(C)ccc2[nH]c1=O (stereo unspecified) | . | 89.5 | . | - | .
CCOC(=O)CSc1nc2c(sc(=S)n2-c2ccc(OCC)cc2)c(=O)[nH]1 | 42 | - | - | - | -
CC[C@H](Cn1nc(-c2ccc(F)c(F)c2)ccc1=O)NC(=O)Cc1ccccc1OC | . | - | . | . | .
O=C1NC(=S)S/C1=C\c1coc2ccc(O)cc2c1=O | . | - | - | - | 53
CCCc1cc(=O)n2[nH]c(NCc3ccccc3Cl)nc2n1 | - | - | - | - | -
O=C(CS(=O)(=O)Cc1ccccc1)Nc1nc2ccccc2s1 | 47.8 | - | - | - | -
CN1CCN(C(=S)NC(=O)c2ccc(Cl)cc2)CC1 | 81 | - | - | - | -
COc1ccccc1N(/N=C1\Sc2ccccc2C1=O)C(C)=O | . | - | 15 | - | -
C=CCc1c(O)c(CC)cc2c(C)cc(=O)oc12 | . | - | - | - | 106
CCOc1ccc(C2C=C(c3ccc(C)cc3)Nc3ncnn32)cc1 (stereo unspecified) | 32 | - | - | - | -
COCCn1c(C)cc(C(=O)COc2ccc(C)nc2[N+](=O)[O-])c1C | - | - | 15 | - | -
CCc1nc(N2CCCC(C)C2)c2oc3ccccc3c2n1 (stereo unspecified) | - | 61.2 | - | - | -
Fc1cccc(F)c1C(Nc1nncs1)Nc1nncs1 | . | - | . | 46 | .
CN(C)CCCN1c2ccccc2Sc2cnccc21 | . | - | . | 45 | .
O=C(NCc1nc(-c2cccnc2)n[nH]1)C1(c2ccccc2)CC1 | . | - | . | - | .
O=C(O)CCn1cc(/C=C/C(=O)c2ccc(Cl)cc2)c(-c2ccc(Br)cc2)n1 | 46 | - | - | - | -
CCOC(=O)c1c(C)[nH]sc1=S | - | 64 | - | . | -
Cc1ccc(C)c2[nH]c(=O)c(C(c3nnnn3C3CCCC3)N3CCc4ccccc43)cc12 (stereo unspecified) | . | 101 | . | - | .
O=C(COc1ccccc1)N(Cc1ccccc1)c1nc(-c2ccccc2)cs1 | - | - | - | - | -
SMILES | Arbovirus inh | EP2 mod | p97 ATPase inh | PGE2 EP2 inh | Hck-Nef inh
N=c1c(C(=O)NCc2ccc(F)cc2)cc2c(=O)n3ccccc3nc2n1Cc1cccnc1 | - | - | - | - | -
CCOc1c(OC)cccc1C1C(C(=O)OC(C)C)=C(C)Nc2ncnn21 (stereo unspecified) | . | - | . | - | .
CC(C)NCC(O)c1ccc(O)c(O)c1 (stereo unspecified) | . | 76.4 | . | - | .
Cc1ccc(-c2nnn(CC(=O)NC(C)C)n2)o1 | . | - | . | - | .
NC(=O)C(F)(F)C12OC3C4C5CC(C6C5C3C61)C42 (stereo unspecified) | - | - | - | 106 | -
O=C(CCCN1C(=O)/C(=C\c2ccco2)SC1=S)Nc1ccc2ccccc2c1 | - | - | - | - | -
Cc1ccc(C)c(N2CCN(Cc3nnnn3C3CCCCC3)CC2)c1 | - | 61.3! | - | - | -
CCNC(=O)c1cc2c(=O)n3ccccc3nc2n(Cc2cccnc2)c1=N | . | - | . | - | .
O=C(Oc1ccccc1-c1nnco1)c1ccccc1 | - | - | - | - | -
CCOC(=O)C1=C(c2ccccc2)NC(SCC(=O)NC2CCCCC2)=C(C#N)C1c1ccco1 (stereo unspecified) | - | - | - | 71 | -
O=C(Cn1nc2c3ccccc3nc(C3CC3)n2c1=O)N1CCCC1 | . | - | . | . | .
NC(=O)CSc1nc2ccccc2c(=O)n1CCc1ccccc1 | . | - | . | - | .

Bioassay records (PubChem)
